# In all, about 1,100 compounds went through this assay and about 340 (31%) were called active. Another 40% or so got no clear call; they are omitted. The call rests on the fitted dose curve; in most records, active means well fitted inhibition curve with a large enough effect; inconclusive means small, poorly fitted or top-dose-only effect; inactive means flat fitted curve, though single readings scatter. Not all results are given here. A call without a number means that no potency is given here.
# Target: Phosphatidylinositol 5-phosphate 4-kinase type-2 alpha (Homo sapiens) (UniProt P48426)
# Sequence (P48426 whole entry, looked up): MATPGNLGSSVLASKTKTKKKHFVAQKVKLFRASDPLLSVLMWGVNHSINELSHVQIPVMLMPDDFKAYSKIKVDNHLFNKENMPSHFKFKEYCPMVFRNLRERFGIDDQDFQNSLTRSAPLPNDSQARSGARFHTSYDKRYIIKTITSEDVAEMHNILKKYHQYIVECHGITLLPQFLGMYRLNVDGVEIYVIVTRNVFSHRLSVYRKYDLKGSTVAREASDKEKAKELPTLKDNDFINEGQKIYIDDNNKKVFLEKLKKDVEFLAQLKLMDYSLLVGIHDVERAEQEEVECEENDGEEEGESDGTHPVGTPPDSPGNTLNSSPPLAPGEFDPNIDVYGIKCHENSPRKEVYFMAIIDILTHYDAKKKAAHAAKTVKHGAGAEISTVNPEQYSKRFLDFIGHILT
# Test: qHTS for Inhibitors of PI5P4K: Confirmation in Primary Assay; further: nearly all actives have a fitted effect of over 65% in size
# Conditions: PI5P4Kalpha enzyme, ADP-Glo luminescence, 60 min; series mostly up to 76.9 µM
# Text: In addition to finding PI5P, we discovered the type II phosphatidylinositol 5-phosphate 4-kinase (PI5P4K) family (alpha, beta, gamma isoforms) that catalyze the conversion of PI5P to PI(4,5)P2. Alternatively, PI(4,5)P2 can also be synthesized through phosphatidylinositol-4-phosphate (PI4P) by the type I phosphatidylinositol 4-phosphate 5-kinases (PI4P5K). These PI5P4K enzymes therefore represent one way by which cells can regulate endogenous PI5P levels and play important roles in insulin signaling and in stress responses. […] A qHTS PI5P4K-alpha ADP-Glo assay was developed to identify specific modulators of human PI5P4K, phosphatidylinositol-5-phosphate 4-kinase (Type II PIPK). This assay was screened against the MLSMR containing ~400,000 small molecules (PubChem AID 652105). To confirm that the hits were not interacting with the detection enzyme system, a 1536-well counterscreen against the ADP-Glo kit (Promega) was utilized, as described in Davis et al., 2013 [1]. Davis et al., PLoS One. 2013;8(1):e54127. NIH Chemical Genomics Center [NCGC] NIH Molecular Libraries Probe Centers Network [MLPCN] MLPCN Grant: MH096575 Assay Submitter (PI): Atsuo Sasaki, Beth Israel Deaconess Medical Center
# 2 microL of PI5P4Kalpha/substrate buffer (columns 1-2, 5-48) are dispensed into Greiner white solid bottom 1536-well assay plates; column 3 receives only PI5P4Kalpha buffer as 0x substrate controls; column 4 receives only substrate buffer as 0x PI5P4Kalpha controls. Final assay buffer consists of 0.038 M HEPES pH 7.4, 0.28 mM EGTA, 0.1% CHAPS, and 5% DMSO (final concentration). Compounds are then transferred via Kalypsys pin tool equipped with 1536-pin array (10 nL slotted pins, V&P Scientific, San Diego, CA). Following addition of compound, 1 microL of ATP (5 microM final concentration, all columns) is added to initiate the reaction. ATP is diluted in an assay buffer consisting of 0.02 M HEPES pH 7.4, 60 mM MgCl2, 15 microM ATP, and 0.1% CHAPS. The plates are then incubated at room temperature for 60 minutes. ADP-Glo reagent 1 is added (2 microL) and plates incubated for 45 minutes, before ADP-Glo reagent 2 (4 microL) is added and plates incubated for 30 minutes. They are then transferred to a ViewLux high-throughput CCD imager (PerkinElmer) wherein single end-point measurements of luminescence are acquired using a clear filter.
# Potency means the concentration at half of the fitted maximal effect.
row,Structure (SMILES),Potency
1,COc1ccc(C(=O)C2CCCN(Cc3ccon3)C2)c(OC)c1 (stereo not given),inactive
2,N#CC1c2ccccc2-n2nncc2CN1Cc1cc(Cl)cc(Cl)c1 (stereo not given),inactive
3,COC(=O)C1=C(c2ccc(F)cc2F)C[C@@H]2CC[C@H]1N2C(=O)NC1Cc2ccccc2C1,inactive
4,CCC(=O)Oc1ccc(C(=O)Nc2cccc(C(=O)c3ccccc3)c2)cc1,8.91 µM (active)
5,CC(C)NCC(O)c1ccc(C2CCCC2)cc1 (stereo not given),inactive

# Reference: PubChem BioAssay AID743286 (National Center for Advancing Translational Sciences (NCATS), 2014)
